Experimental data: PubChem BioAssay (NCATS)
“And” between values parts separate entries of the source, which are not always exact repeats. Identical values can stand only once. Records with an inconclusive call do not appear. Where a call stands in place of a potency, no number is given. Some compounds were tested as several samples or in several runs, with calls that do not always agree. The source made the active and inactive calls. The call rests on the fitted dose curve; in most records, active means well fitted curve in the direction sought with a large enough effect; inconclusive means small, poorly fitted or top-dose-only effect, or another doubt; inactive means no such curve, though single readings can be large; an effect the other way counts as inactive or inconclusive.

Key:
[1] = Viability qHTS for spleen associated tyrosine kinase inhibitor (SYKi) naive MV4-11 cells (AID 1963823); settings: MV4-11 AML viability, CellTiter-Glo luminescence, 72 h; series mostly up to 45 µM; further: nearly all actives have a fitted effect of over 40% in size
Outline: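 Cells: MV4-11, SYK inhibitor naive, 500 per well. Treatment: library compounds, 72 hr, 37 C, 5% CO2. Read-out: CellTiter-Glo luminescence after 10 min RT.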

[2] = Viability qHTS for spleen associated tyrosine kinase inhibitor (SYKi) drug resistant MV4-11 cells (AID 1963824); settings: SYKi-resistant MV4-11 viability, CellTiter-Glo, 72 h; series mostly up to 45 µM; further: nearly all actives have a fitted effect of over 35% in size
Outline: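 SYK-inhibitor-resistant MV4-11 AML cells were seeded at 500 per well onto compound and cultured 72 hours (37 °C, 5% CO2). CellTiter-Glo was then added, and after 10 min at room temperature, luminescence gave viability.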

[3] = Quantitative highthroughput screen to assess conditional lethalithy of NOMO1 cells grown in RPMI1640 with untreated serum (RPMI+s) (AID 1963876); settings: NOMO1 AML cells in RPMI+serum, CellTiter-Glo viability, 48 h; series mostly up to 45.8 µM; further: nearly all actives have a fitted effect of over 35% in size
Outline: (§1)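 Each medium arm—HPLM with 10% dialyzed FBS, or RPMI1640 with 5 mM glucose and 10% untreated or dialyzed FBS—was screened against an 11-point, 3-fold compound titration for 48 h at 37 °C, with CellTiter-Glo luminescence as endpoint.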

[4] = Quantitative highthroughput screen to assess conditional lethalithy of NOMO1 cells grown in Human Plasma-Like Medium with dialyzed fetal bovine serum (HPLM+ds) (AID 1963878); settings: NOMO1 AML cells in HPLM+ds, CellTiter-Glo viability, 48 h; series mostly up to 45.8 µM; further: nearly all actives have a fitted effect of over 35% in size
Outline: as §1

[5] = Quantitative highthroughput screen to assess conditional lethalithy of SEM cells grown in Human Plasma-Like Medium with dialyzed fetal bovine serum (HPLM+ds) (AID 1963882); settings: SEM B-ALL cells in HPLM+ds, CellTiter-Glo viability, 48 h; series mostly up to 45.8 µM; further: nearly all actives have a fitted effect of over 35% in size
Outline: as §1

[6] = Quantitative highthroughput screen to assess conditional lethalithy of SEM cells grown in RPMI1640 with unreated serum (RPMI+s) (AID 1963883); settings: SEM B-ALL cells, CellTiter-Glo viability, 48 h; series mostly up to 45.8 µM; further: nearly all actives have a fitted effect of over 35% in size
Outline: as §1

[7] = Quantitative highthroughput screen to assess conditional lethalithy of SEM cells grown in RPMI1640 with dialyzed fetal bovine serum (RPMI+ds) (AID 1963884); settings: SEM B-ALL cells, RPMI+dialyzed FBS, CellTiter-Glo viability, 48 h; series mostly up to 45.8 µM; further: nearly all actives have a fitted effect of over 35% in size
Outline: as §1

[8] = Cellular viability qHTS for adrenocortical cancer (ACC) cell line SW-13 (AID 1963989); settings: SW-13 ACC cells viability, CellTiter-Glo, 48 h; activity (max response): stronger effect = lower value; further: nearly all actives have a fitted effect of over 65% in size;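 on activity (max response): cells grown in serum-free medium with ITS supplement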
Outline: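 48 h treatment, SW-13 in ITS/DMEM serum-free; doses up to 46 uM; readout CellTiter-Glo luminescence; curve fit four-parameter logistic.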

[9] = Quantitative highthroughput screen to assess conditional lethalithy of P12 Ichikawa cells grown in Human Plasma-Like Medium with dialyzed fetal bovine serum (HPLM+ds) (AID 1963879); settings: ATP luminescence, 48 h; Potency: viability; series mostly up to 45.8 µM; further: nearly all actives have a fitted effect of over 35% in size
Outline: as §1

[10] = Quantitative highthroughput screen to assess conditional lethalithy of P12 Ichikawa cells grown in RPMI1640 with untreated serum (RPMI+s) (AID 1963881); settings: ATP luminescence, 48 h; Potency: viability; series mostly up to 45.8 µM; further: nearly all actives have a fitted effect of over 35% in size
Outline: as §1

[11] = Cellular viability qHTS for adrenocortical cancer (ACC) cell line NCI-H295R (AID 1963990); settings: CellTiter-Glo ATP luminescence, 48 h; series mostly up to 46.1 µM; further: nearly all actives have a fitted effect of over 60% in size
Outline: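 Compound titrations (up to 46 uM final) are applied to NCI-H295R cultures for 48 h at 37C. Viable cell number is estimated by CellTiter-Glo signal, normalised to DMSO and doxorubicin controls.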

[12] = Quantitative highthroughput screen to assess conditional lethalithy of P12 Ichikawa cells grown in RPMI1640 with dialyzed fetal bovine serum (RPMI+ds) (AID 1963880); settings: ATP luminescence, 48 h; Potency: P12-Ichikawa viability; series mostly up to 45.8 µM; further: nearly all actives have a fitted effect of over 35% in size
Outline: as §1

[13] = Quantitative highthroughput screen to assess conditional lethalithy of NOMO1 cells grown in RPMI1640 with dialyzed fetal bovine serum (RPMI+ds) (AID 1963877); settings: NOMO1 in RPMI+dialyzed FBS viability, ATP luminescence, 48 h; series mostly up to 45.8 µM; further: nearly all actives have a fitted effect of over 30% in size
Outline: as §1
Potency means the concentration at half of the fitted maximal effect.

Compound | Potency [1] | Potency [2] | Potency [3] | Potency [4] | Potency [5] | Potency [6] | Potency [7] | Potency [8] | Potency [9] | Potency [10] | Potency [11] | Potency [12] | activity (max response) [8] | Potency [13]
NC(=O)[C@@H](CCC(F)(F)F)N(Cc1ccc(-c2ncon2)cc1F)S(=O)(=O)c1ccc(Cl)cc1 | 20.9 µM (active) | 18.6 µM (active) | inactive | 20.9 µM (active) | 23.5 µM (active) | 16.6 µM (active) | 18.7 µM (active) | 28.2 µM (active) |  |  |  |  |  | 
COc1cc(N2CCC(N(C)C)CC2)ccc1Nc1ncc(Cl)c(Nc2ccccc2P(C)(C)=O)n1 | 0.0661 µM (active) | 116 nM (active) and 148 nM (active) | 2.63 µM (active) | 1.05 µM (active) | 0.467 µM (active) |  | 0.524 µM (active) | 2 µM (active) | 0.933 µM (active) | 2.09 µM (active) | 8.91 µM (active) |  |  | 
COc1c(Cl)cc2c([nH]c3cnccc32)c1NC(=O)c1cccnc1C | 20.9 µM (active) | 18.6 µM (active) and 20.6 µM (active) | inactive | inactive | inactive |  | inactive |  | inactive | inactive | inactive | inactive | -4.78% (inactive) | 
CN(C)c1ccc(-c2nc3ncc(Cl)c(N4CCN(CC(=O)Nc5nccs5)CC4)c3[nH]2)cc1 | 0.257 µM (active) | 0.645 µM (active) | inactive | 18.7 µM (active) |  |  |  |  | inactive | inactive | inactive | inactive |  | 
C[C@@H]1C(=O)O[C@H]2CC34[C@H]5C[C@@H](C(C)(C)C)C36[C@H](OC(=O)[C@@H]6O)O[C@@]4(C(=O)O5)[C@]21O (stereo partly drawn) | inactive | inactive | inactive | inactive | inactive | inactive | inactive |  | inactive | inactive | inactive | inactive | -23.3% (inactive) | 
Cc1cnc(-c2cnc(NCCNc3ccc(C#N)cn3)nc2-c2ccc(Cl)cc2Cl)[nH]1 | 14.6 µM (active) | 13 µM (active) | inactive |  |  |  |  |  |  |  | inactive |  | 4.03% (inactive) | inactive
Cc1ccccc1-n1c(Cn2nc(-c3cccc(O)c3)c3c(N)ncnc32)nc2cccc(C)c2c1=O | 6.61 µM (active) | 11.6 µM (active) | 1.18 µM (active) | 1.66 µM (active) | inactive | inactive | inactive |  | 2.96 µM (active) |  |  |  | -11.8% (inactive) | 
CC(C)(C)C(=O)Oc1ccc(S(=O)(=O)Nc2ccccc2C(=O)NCC(=O)O)cc1 | inactive | inactive | inactive | inactive | inactive | inactive |  |  | inactive |  | inactive | inactive | 1.32% (inactive) and -4.44% (inactive) | 
c1coc(CNc2ncnc3nc[nH]c23)c1 | inactive | 18.6 µM (active) | inactive | inactive | inactive | inactive | inactive |  | inactive | inactive |  | inactive | -0.681% (inactive) | 
CC(NCCc1ccc(O)cc1)C(O)c1ccc(O)cc1 (stereo not drawn) | inactive | inactive | inactive | inactive | inactive | inactive |  |  | inactive | inactive | inactive | inactive | -9.55% (inactive) | 
Nc1nc(Nc2ccc(S(N)(=O)=O)cc2)nn1C(=O)c1c(F)cccc1F | 1.16 µM (active) and 1.86 µM (active) | 1.03 µM (active) and 1.48 µM (active) | 16.6 µM (active) |  | 8.33 µM (active) | 10.5 µM (active) |  | 3.55 µM (active) |  |  | 15.8 µM (active) |  |  | 16.6 µM (active)
CC(C)(C)c1nc(-c2cccc(NS(=O)(=O)c3c(F)cccc3F)c2F)c(-c2ccnc(N)n2)s1 | 1.84 µM (active) | 16.6 µM (active) | 11.8 µM (active) | 2.96 µM (active) | inactive | 2.64 µM (active) | inactive |  | inactive | 2.96 µM (active) |  | 0.743 µM (active) |  | 
CCCCCCNC(=O)n1cc(F)c(=O)[nH]c1=O | 1.05 µM (active) | 0.934 µM (active) | inactive |  | inactive | 16.6 µM (active) |  |  |  |  | inactive |  | 8.7% (inactive) and -4.78% (inactive) | 9.35 µM (active)
C=C1C(=O)OC(CCCCCCCC)C1C(=O)O (stereo not drawn) | inactive | inactive | inactive | inactive | inactive | inactive | inactive |  | inactive | inactive | inactive | inactive | -7.15% (inactive) | 
CCCCCCCCCC(=O)N[C@@H](Cc1c[nH]c2ccccc12)C(=O)N[C@H](CC(N)=O)C(=O)N[C@@H](CC(=O)O)C(=O)N[C@@H]1C(=O)NCC(=O)N[C@@H](CCCN)C(=O)N[C@@H](CC(=O)O)C(=O)N[C@H](C)C(=O)N[C@@H](CC(=O)O)C(=O)NCC(=O)N[C@H](CO)C(=O)N[C@@H]([C@@H](C)CC(=O)O)C(=O)N[C@@H](CC(=O)c2ccccc2N)C(=O)O[C@@H]1C | inactive | 68.5 nM (active) and inactive | inactive | inactive | inactive |  |  |  | inactive |  | inactive | inactive | 12.9% (inactive) | 
